Results on 37 compounds are retold here after PubChem BioAssay (NCI).

The nature of test [1]: NCI Yeast Anticancer Drug Screen. Data for the rad50 strain (AID 155).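 Note: 0% = growth of vehicle-only cultures of the same strain.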 As to conditions: S. cerevisiae rad50 strain growth inhibition; at 50.0 µM; stronger effect = higher value. The method in brief:
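Growth of the mutant yeast was measured after compound exposure and referenced to vehicle-treated cultures.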

Test [2] can be described thus: NCI Yeast Anticancer Drug Screen. Data for the mec2-1 strain (AID 157). As to conditions: S. cerevisiae mec2-1 strain, at 50.0 µM, stronger effect = higher value. A digest of the protocol: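 Test agents were screened against the mec2-1 yeast strain, with defined DNA repair or cell cycle alteration. Growth was scored as inhibition against vehicle-only controls.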
A short description of test [3]: NCI Yeast Anticancer Drug Screen. Data for the sgs1 mgt1 strain (AID 161).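 Note: 0% = growth of cultures given vehicle only.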 As to conditions: S. cerevisiae sgs1 mgt1 strain, at 50.0 µM, stronger effect = higher value. A digest of the protocol: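 Read-out: growth inhibition vs vehicle controls. Cells: mutant yeast strain deficient in DNA damage repair.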
Test [4] in a line: NCI Yeast Anticancer Drug Screen. Data for the cln2 rad14 strain (AID 165).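 Note: 0% = growth equal to vehicle treated cultures.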 As to conditions: S. cerevisiae cln2 rad14 strain, at 50.0 µM, stronger effect = higher value. The method in brief: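 Growth of compound-exposed yeast (cln2 rad14 genotype) measured and expressed as inhibition relative to vehicle.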
Test [5] in a line: NCI Yeast Anticancer Drug Screen. Data for the bub3 strain (AID 167). As to conditions: S. cerevisiae bub3 mutant strain, at 50.0 µM, stronger effect = higher value. A digest of the protocol:
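Whole-cell yeast assay. The mutant strain was incubated with compounds, and growth inhibition was determined by comparison with vehicle-treated cells.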

Test [6] can be described thus: NCI Yeast Anticancer Drug Screen. Data for the mlh1 rad18 strain (AID 175). As to conditions: S. cerevisiae mlh1 rad18 strain growth inhibition; at 50.0 µM; stronger effect = higher value. The method in brief:
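In this whole-cell yeast screen, a strain with altered DNA damage repair is challenged with compound, and its growth is measured against matched vehicle-treated controls.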

Each structure is given as a SMILES string. This is part of a sample that, as a whole, favours compounds with a hit. Of some 79,000 tested, about 15% had one in any assay. Unmarked numbers belong to inactive results. Active and inactive are the calls of the source. Cut-off read from the data, not from the text of the source: active = growth inhibition above about 70%; inactive = the rest.

For the compound `COc1ccc(-c2cn3c(nc4ccccc43)c(C)n2)cc1`, the growth inhibition in test [1] was -4.8%; in test [2], -3.15%; in test [3], 16.6%; in test [4], -17.9%; in test [5], 21%; in test [6], -11.3%.
With `CCN(Cc1cccc(S(=O)(=O)O)c1)c1ccc(C(=C2C=CC(=[N+](CC)Cc3cccc(S(=O)(=O)O)c3)C=C2)c2ccc(O)cc2S(=O)(=O)O)cc1`, the growth inhibition in test [1] was -115%; in test [2], -127%; in test [3], -71.2%; in test [4] it was -110%; in test [5], -136%; in test [6], -137%.
Turning to `O=C(CCC(=O)NO)NO`, the growth inhibition in test [1] is 1.4%; in test [2] it was -12.6%; in test [3], 4.75%; in test [4], -17.7%; in test [5], -20.9%; in test [6], -15.9%.
As to `COC(=O)/C(C#N)=C\N1CCNC1=S`, the growth inhibition in test [1] was -54.8%; in test [2], -62.8%; in test [3], -35.9%; in test [4], -15.9%; in test [5], -10.4%; in test [6], -19.5%.
Regarding `NNCCSC1CCCCC1`, the growth inhibition was 8.9% in test [1]; 22.1% in test [2]; 15.3% in test [3]; -63.1% in test [4]; -17% in test [5]; 2.8% in test [6].
In the case of `CC(C)CCCC(C)C1CCC2C3CCC(O)C(C)(CCCO)C3CCC12C` (configuration not stated), the growth inhibition in test [1] is 2%; in test [2], -3.85%; in test [3] it was 11.9%; in test [4], 32.1%; in test [5], 15.3%; in test [6], 13.7%.
As for `COc1ccc(/C=C(\C)C=C(C#N)C#N)cc1`, the growth inhibition was 45.5% in test [1]; 39.8% in test [2]; 52% in test [3]; 38% in test [4]; 45.1% in test [5]; 59.7% in test [6].
As to `O=C1c2ccccc2NC(c2cc(Cl)cc(Cl)c2O)N1CCc1ccccn1` (configuration not stated), the growth inhibition was 8.05% in test [1]; -21.9% in test [2]; -14.4% in test [3]; 14.7% in test [4]; -25.1% in test [5]; -11.9% in test [6].
On to `CCC1=CC(C(O)CC(C)C)C(C)(Cc2ccc(CC)cn2)NC1c1ccccc1` (configuration not stated), for which the growth inhibition was 24.9% in test [1]; 14.8% in test [2]; 40.2% in test [3]; 11.9% in test [4]; 54.1% in test [5]; 50.3% in test [6].
In the case of `CC1CCC(NC(=O)NCCCl)c2ccccc21` (configuration not stated), the growth inhibition is -7.05% in test [1]; -1.3% in test [2]; -1.8% in test [3]; -23.8% in test [4]; -14.2% in test [5]; -6.65% in test [6].
Regarding `CCOP(=O)(OCC)/C(C#N)=C/c1ccc(N(C)C)cc1`, the growth inhibition in test [1] is 16.3%; in test [2] it was -9.2%; in test [3], 12.4%; in test [4], 9.8%; in test [5], -13.9%; in test [6] it was 5.8%.
For `CCCCS(=N)(=O)CC[C@H](N)C(=O)O` (some centres not stated), the growth inhibition is 2.3% in test [1]; -22.6% in test [2]; -25.1% in test [3]; -1.4% in test [4]; -47% in test [5]; -9.85% in test [6].
`CN1C(=O)C(O)Nc2ncncc21` (configuration not stated): the growth inhibition was -5.15% in test [1]; -19.9% in test [2]; -4.55% in test [3]; -45.7% in test [4]; 2.45% in test [5]; -33.2% in test [6].
As for `c1ccc(C(N2CCNCC2)N2CCNCC2)cc1`, the growth inhibition in test [1] is -2.05%; in test [2], 8%; in test [3], 10.1%; in test [4], -3.6%; in test [5], -9.3%; in test [6] it was 17%.
Take `CN1C(=O)C(=O)N2c3ccc(Cl)cc3C3(c4ccccc4)N=CC12O3` (configuration not stated): the growth inhibition was 9.3% in test [1]; 3.05% in test [2]; 6% in test [3]; 5% in test [4]; -8.4% in test [5]; -3.1% in test [6].
Regarding `Cc1ccsc1/C=N/Nc1cc(C)c2ccccc2n1`, the growth inhibition is 41.4% in test [1]; -6.25% in test [2]; 40% in test [3]; 35.8% in test [4]; 26.6% in test [5]; 16.2% in test [6].
On to `COC(=O)C1OC(Sc2ncnc3nc[nH]c23)C(O)C(O)C1O` (configuration not stated), for which the growth inhibition is 3.15% in test [1]; 1.6% in test [2]; -0.85% in test [3]; 17.4% in test [4]; 7.3% in test [5]; 4.9% in test [6].
For the compound `Cc1ccc(NC(=O)CC/C(CC(=O)C(C)(C)C)=N\Nc2ccc([N+](=O)[O-])cc2[N+](=O)[O-])cc1C`, the growth inhibition in test [1] is 18.6%; in test [2], -3.55%; in test [3], -11.7%; in test [4], 4%; in test [5], 7.8%; in test [6] it was -18.3%.
Consider `O=C1c2ccccc2-c2nc3cc4ccccc4cc3nc21`, for which the growth inhibition in test [1] was 20.1%; in test [2], 15.6%; in test [3] it was 22.5%; in test [4], 5.85%; in test [5] it was 11.4%; in test [6] it was 74% (active).
For the compound `CC1(c2nc3ccccc3s2)CCCO1` (configuration not stated), the growth inhibition in test [1] was -6.1%; in test [2] it was 23.8%; in test [3], 7.6%; in test [4], -13.7%; in test [5], 7.55%; in test [6], 8.4%.
On to `CC(=O)NC1C(OCc2ccccc2)OC(COC(=O)CCCCCCCCCCNc2ccc([N+](=O)[O-])c3[nH]c4ccccc4c(=O)c23)C(O)C1OC(C)C(=O)NC(C)C(=O)NC(CCC(N)=O)C(=O)OCc1ccccc1` (configuration not stated), for which the growth inhibition was 30.7% in test [1]; 9.8% in test [2]; -3.3% in test [3]; 14.4% in test [4]; 6.15% in test [5]; 12.9% in test [6].
Take `O=C(OCCO)c1ccccc1O`: the growth inhibition was 2.95% in test [1]; -0.8% in test [2]; -34% in test [3]; 3.3% in test [4]; -0.9% in test [5]; 1.35% in test [6].
On to `CS(=O)(=O)OCCC(O)COS(C)(=O)=O` (configuration not stated), for which the growth inhibition in test [1] was -7.55%; in test [2] it was -7.25%; in test [3], 9.45%; in test [4], -55%; in test [5] it was -12.5%; in test [6], 4.1%.
As to `O=C1C(Cl)=C(Nc2ccc([N+](=O)[O-])cc2)C(=O)c2ccccc21`, the growth inhibition in test [1] was 6.6%; in test [2], 2.55%; in test [3], 4.6%; in test [4], -40%; in test [5], -0.7%; in test [6] it was 5.5%.
On to `O=C1NC(c2cccc3c2OCO3)N=C2Oc3ccccc3C=C12` (configuration not stated), for which the growth inhibition was 9.95% in test [1]; 1.95% in test [2]; 9.45% in test [3]; 7.8% in test [4]; -4.05% in test [5]; -10.6% in test [6].
As for `CCOC(=O)CCC(=O)c1ccc2cc(OC)ccc2c1`, the growth inhibition in test [1] is 5.55%; in test [2], 25.2%; in test [3], 11.8%; in test [4], -36%; in test [5] it was 34.9%; in test [6], 27.1%.
As to `NNC(=O)c1ccc(-c2ccc[nH]2)[nH]1`, the growth inhibition in test [1] was 10.7%; in test [2] it was 0.7%; in test [3] it was -20.9%; in test [4], -75.5%; in test [5], -14.4%; in test [6], 5%.
`CCOc1ncc(C(O)c2ccco2)c(OCC)n1` (configuration not stated): the growth inhibition was -0.85% in test [1]; 5.85% in test [2]; 5.7% in test [3]; -47.8% in test [4]; 3.15% in test [5]; -8% in test [6].
`CC(=O)Oc1c(Br)cc(C(=O)c2ccccc2C(=O)c2cc(Br)c(OC(C)=O)c(Br)c2)cc1Br`: the growth inhibition in test [1] is 13.9%; in test [2], 25.5%; in test [3], 21.6%; in test [4], -16.3%; in test [5], 11.9%; in test [6], 13.7%.
As to `COc1cccc(Br)c1OC`, the growth inhibition in test [1] is -5.4%; in test [2], 1.2%; in test [3], 20.8%; in test [4] it was 38.6%; in test [5], 31.9%; in test [6] it was -3.1%.
As for `C=C1CN2CCc3c([nH]c4ccccc34)C2CC1CC(=O)N(C)C` (configuration not stated), the growth inhibition in test [1] was -33.5%; in test [2], -26.7%; in test [3], -24.4%; in test [4], -1.15%; in test [5], -32%; in test [6] it was -9.65%.
In the case of `COC(=O)c1cc(C(=O)OC)c(CC(=O)C(=O)Nc2ccc(Cl)c(C(F)(F)F)c2)nc1CC(=O)C(=O)Nc1ccc(Cl)c(C(F)(F)F)c1`, the growth inhibition in test [1] is -25.2%; in test [2], -30.2%; in test [3], -30.9%; in test [4] it was 10.5%; in test [5], 12.2%; in test [6], -17.9%.
Turning to `CN1CCN(C(=S)N(C)C(=O)c2ccc(Cl)cc2)CC1`, the growth inhibition is 13.3% in test [1]; -20.1% in test [2]; -20.3% in test [3]; 19.1% in test [4]; -22.9% in test [5]; -9.65% in test [6].
`CCOC(CS(=O)(=O)CC(N)=O)OCC`: the growth inhibition in test [1] was 6.3%; in test [2], 0.45%; in test [3], -3.75%; in test [4], -29.4%; in test [5], -11.8%; in test [6], 5.8%.
As for `CCCc1[nH]n(-c2ccccc2)c(=O)c1N=Nc1ccc(Cl)cc1`, the growth inhibition is -4.25% in test [1]; -6.65% in test [2]; -9.95% in test [3]; -5.1% in test [4]; -7.6% in test [5]; -0.8% in test [6].
Regarding `N#CC1=C2CCCC(C#N)=C2CCC1`, the growth inhibition in test [1] is 0.95%; in test [2], -1%; in test [3], -4.55%; in test [4], -40.1%; in test [5] it was -21.3%; in test [6], -13.8%.
On to `O=C(NC(=O)C(Cl)Cl)OC1c2cc(Cl)ccc2-c2c(Cl)cc(Cl)cc21` (configuration not stated), for which the growth inhibition in test [1] was 99.1% (active); in test [2], 99.5% (active); in test [3] it was 99.3% (active); in test [4], 98.8% (active); in test [5], 97.8% (active); in test [6], 99.2% (active).
